In PubChem BioAssay (NCI):
This is part of a sample that, as a whole, favours compounds with a hit. Of some 83,000 tested, about 20% had one in any assay.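 Cells were grown in 96-well plates and exposed to the test compound at a single concentration for 48 hours; results are reported as percent growth, with values below 10 considered active.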 Values without a mark were called inactive. Activity calls are given as the source filed them.

Tests used:
Experiment in all cases: NCI-60 one-dose screen, 48 h (100 = growth as untreated, 0 = no growth, -100 = all killed)
Settings in all cases: 10 µM unless noted
SR leukemia = tested on: SR leukemia
RPMI-8226 leukemia = tested on: RPMI-8226 leukemia
OVCAR-5 ovarian = tested on: OVCAR-5 ovarian
OVCAR-4 ovarian = tested on: OVCAR-4 ovarian
SK-OV-3 ovarian = tested on: SK-OV-3 ovarian
IGROV1 ovarian = tested on: IGROV1 ovarian
OVCAR-3 ovarian = tested on: OVCAR-3 ovarian
HS 578T breast = tested on: HS 578T breast
NCI/ADR-RES ovarian = tested on: NCI/ADR-RES ovarian
T-47D breast = tested on: T-47D breast
BT-549 breast = tested on: BT-549 breast
MDA-MB-435 melanoma = tested on: MDA-MB-435 melanoma
SW-620 colon = tested on: SW-620 colon
MCF7 breast = tested on: MCF7 breast
HCT-116 colon = tested on: HCT-116 colon
KM12 colon = tested on: KM12 colon
HCC-2998 colon = tested on: HCC-2998 colon
OVCAR-8 ovarian = tested on: OVCAR-8 ovarian

SMILES	growth (SR leukemia)	growth (RPMI-8226 leukemia)	growth (OVCAR-5 ovarian)	growth (OVCAR-4 ovarian)	growth (SK-OV-3 ovarian)	growth (IGROV1 ovarian)	growth (OVCAR-3 ovarian)	growth (HS 578T breast)	growth (NCI/ADR-RES ovarian)	growth (T-47D breast)	growth (BT-549 breast)	growth (MDA-MB-435 melanoma)	growth (SW-620 colon)	growth (MCF7 breast)	growth (HCT-116 colon)	growth (KM12 colon)	growth (HCC-2998 colon)	growth (OVCAR-8 ovarian)
OCCN1CCN(c2nc(Nc3ccc(-c4nc5ccccc5[nH]4)cc3)c3cn[nH]c3n2)CC1	-61.1% (active)	-48.5% (active)	-76.2% (active)	-74.6% (active)	-95.9% (active)	-78% (active)	-82.3% (active)	-47% (active)	-77.3% (active)	-68.4% (active)	-52.3% (active)	-89.9% (active)	-85.4% (active)	-74.4% (active)	-80.1% (active)	-73.1% (active)	–	–
COc1ccc(C2CC(c3ccc4ccccc4c3)=NN2/C=C2\SC(=S)N(NC(=O)Cc3ccccc3Nc3c(Cl)cccc3Cl)C2=O)cc1 (stereo not drawn)	20.8%	-10.1% (active)	56.8%	70%	41.9%	33.1%	2.15% (active)	13.3%	9.39% (active)	19.2%	30%	-49.8% (active)	22.6%	22.5%	18.6%	16%	31.2%	–
Cc1cc2nc3[nH]c4ccccc4c3nc2cc1C	14.2%	–	102%	82.8%	86.2%	-6.27% (active)	92%	1.63% (active)	78.9%	58.9%	92.4%	120%	73.3%	48.2%	46.1%	77.9%	98.4%	62.3%
CC1CCNC(C)C1 (stereo not drawn)	105%	98.2%	113%	99.6%	99.6%	116%	112%	104%	106%	104%	105%	107%	100%	96.8%	108%	106%	103%	–
COc1cc(/C=C/c2cc(/C=C/c3ccc(O)c(OC)c3)n(-c3c(C)cccc3C)c(=O)n2)ccc1O	0.0669% (active)	-27.4% (active)	9.05% (active)	3.15% (active)	–	9.72% (active)	5.84% (active)	-4.97% (active)	12.6%	-4.26% (active)	-18.1% (active)	2.28% (active)	7.79% (active)	1.69% (active)	8.26% (active)	11.6%	24.1%	–
Cc1[nH]c(-c2cc(N)ccc2Cl)c2c1C(=O)CCCC2	44.8%	12.7%	49.3%	36.4%	11.7%	20.6%	30.4%	7.36% (active)	33%	19.8%	49.8%	15.5%	64.6%	12.8%	29.4%	32.6%	33.5%	–
CCN(CC)c1ccc2c(c1)Oc1nc(N)c(C#N)c(N)c1C2Sc1ccc(SC)cc1 (stereo not drawn)	-18.8% (active)	-37.3% (active)	-27.1% (active)	-2.7% (active)	-4.96% (active)	-13.9% (active)	-30.4% (active)	26%	10.8%	-4.08% (active)	-80.4% (active)	-25.7% (active)	-70.7% (active)	-0.904% (active)	-27.5% (active)	-74.5% (active)	-72.2% (active)	–
COc1ccc(CN2c3ccccc3Oc3ccccc32)cc1O	17.4%	14.1%	91.5%	55.1%	31.3%	45.3%	18.6%	31.1%	25.2%	30.6%	39.9%	9.49% (active)	27%	27.3%	13.7%	20.9%	–	–
OC(c1cc2cc(Cl)c(Cl)cc2c2cc(C(F)(F)F)ccc12)C1CCCCN1 (stereo not drawn)	-59.9% (active)	-37.1% (active)	-41.6% (active)	–	34%	-64.9% (active)	-90.3% (active)	–	-79.1% (active)	-78.6% (active)	76.4%	-73.9% (active)	-74% (active)	-87.3% (active)	-87.3% (active)	-91.1% (active)	-80.9% (active)	-71.3% (active)
Cn1ncc2c(=O)nc3c(-c4ccccc4)n[nH]n3c21	113%	123%	109%	100%	103%	–	95.4%	108%	105%	95.6%	–	101%	107%	92.8%	97.6%	113%	99.2%	–
CN1CCN=C1c1ccc(NC(=O)c2ccc(C(=O)Nc3ccc(C4=NCCN4C)cc3)cc2)cc1	89.4%	–	87.5%	98.3%	96.5%	90.1%	109%	80.3%	100%	86.7%	97.5%	108%	102%	76.5%	91.1%	98.7%	112%	85.7%
NNCCc1ccc(NC(=O)CCCc2ccc(/C=C/C(=O)NO)cc2)cc1	18.2%	37.5%	71.4%	29.9%	64.1%	62.9%	55.3%	21.2%	44.3%	-5.44% (active)	44.9%	66%	43.3%	30.8%	35.3%	57.1%	95.5%	–
CC(=O)c1cc2c(N)c(C(=O)Nc3ccccc3)sc2nc1C	51.8%	89%	96%	88.9%	28.8%	83.9%	90%	69.8%	75.9%	99.5%	67.3%	-29.3% (active)	69.4%	59.8%	102%	75.1%	79.4%	–
CCCCC/C(C=C(C#N)C#N)=C/c1ccccc1	7.75% (active)	-14.1% (active)	113%	86.4%	–	–	–	–	65%	76.1%	69.3%	27%	59.2%	38.5%	27.7%	72.6%	88.3%	12.3%
COc1ccc2cc(-c3nn(-c4ccc(C(=O)O)cc4)cc3CO)ccc2c1	90.8%	95.1%	100%	106%	107%	99.2%	93.5%	97.3%	99.8%	98.5%	93.5%	98.6%	107%	91%	91%	101%	100%	–
Cc1cc2c3ccccc3ccc2[n+]2ccccc12	-22.5% (active)	–	81.1%	31.6%	71.5%	34%	27.1%	-23.7% (active)	46.7%	4.64% (active)	-2.46% (active)	76.5%	33%	27.2%	43.5%	25.9%	47%	-28.5% (active)
